The nature of assay [1]: TOX21_p53_BLA_p2_viability: Viability Assessment in the Tox21 HCT-116 p53 Agonism Beta-lactamase Assay, Phase 2 (AID 2283591).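 Note: actives lower the ATP signal meaning cytotoxicity.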 In short, it runs like this:
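HCT116 p53-bla cells, 4000/well, dosed after 5 h plating (217-fold dilution of DMSO stocks) and incubated 16 h at 37C. Viability taken as cellular ATP by CellTiter-Glo luminescence after 30 min RT; signal loss marks cytotoxicity.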

Assay [2] is described as follows: TOX21_p53_BLA_p3_viability: Viability Assessment in the Tox21 HCT-116 p53 Agonism Beta-lactamase Assay, Phase 3 (AID 2283593).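 Note: cells exposed to compound for 16 h before reading.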 An outline of the steps: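 HCT116 cells, 4000/well, dosed 5 h after plating by pin transfer (217-fold dilution from DMSO stock) and incubated 16 h at 37C, 5% CO2. Viability read as ATP luminescence with CellTiter-Glo after 30 min at room temperature.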

Assay [3] deals with Cellular tumor antigen p53 (Homo sapiens) (UniProt P04637). The assay is described as follows: TOX21_p53_BLA_p3_ratio: Tox21 HCT-116 p53 Agonism Beta-lactamase Assay, Ratio, Phase 3 (AID 2283596). An outline of the steps:
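Cells were seeded at 4000/well, rested 5 h at 37C, then dosed with DMSO compound solutions (217-fold dilution) for 16 h. CCF4-AM substrate was loaded for 2 h at room temperature, and the 460/530 nm emission ratio was fitted for gain of signal versus DMSO.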

A short description of assay [4]: TOX21_p53_BLA_p4_viability: Viability Assessment in the Tox21 HCT-116 p53 Agonism Beta-lactamase Assay, Phase 4 (AID 2283597).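 Note: hits lower the luminescence signal meaning cytotoxicity.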 In short, it runs like this:
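4000 HCT116 cells per well; 5 h attachment; compounds from DMSO, 217-fold dilution; 16 h at 37C. Then CCF4-AM, 2 h RT, followed by CellTiter-Glo, 30 min RT, luminescence. Decrease = cytotoxicity.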

In assay [5] the target is Cellular tumor antigen p53 (Homo sapiens) (UniProt P04637). The experiment in a line: TOX21_p53_BLA_p5_ratio: Tox21 HCT-116 p53 Agonism Beta-lactamase Assay, Ratio, Phase 5 (AID 2283599). An outline of the steps:
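HCT-116 p53-bla cells (4000/well) plated 5 h, dosed with compound (217-fold DMSO dilution) for 16 h at 37 C; CCF4-AM substrate 2 h at room temperature. Activity is the 460/530 nm emission ratio (405 nm excitation), fitted in gain-of-signal direction versus DMSO.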

The nature of assay [6]: TOX21_p53_BLA_p5_viability: Viability Assessment in the Tox21 HCT-116 p53 Agonism Beta-lactamase Assay, Phase 5 (AID 2283600). An outline of the steps: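 Decreased CellTiter-Glo luminescence denotes lost viability. Exposure: 16 h at 37C, 5% CO2, with compounds from DMSO stocks diluted 217-fold in wells of 4000 cells.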
The target in assay [7] is Cellular tumor antigen p53 (Homo sapiens) (UniProt P04637). The assay is described as follows: TOX21_p53_BLA_p4_ratio: Tox21 HCT-116 p53 Agonism Beta-lactamase Assay, Ratio, Phase 4 (AID 2283601). An outline of the steps:
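HCT-116 p53 beta-lactamase reporter cells (4000/well) preincubated 5 h, then compound (217-fold dilution of DMSO stock) for 16 h at 37C. CCF4-AM substrate added 2 h at room temperature; 460/530 nm emission ratio fitted upward versus DMSO.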

The target in assay [8] is PGR (gene 5241) (UniProt P06401). The assay is described as follows: TOX21_PR_BLA_Followup_Antagonist_ratio: Tox21 HEK293 Progesterone Receptor (PR) Antagonism Beta-lactamase Follow-Up Assay, Ratio (AID 2283934).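 Note: PR-UAS-bla HEK293T cells stimulated with 1 nM R5020 agonist for 16 hr.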 In short, it runs like this:
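Measured in PR-UAS-bla HEK293T cells co-treated with compound and 1 nM promegestone for 16 hr; beta-lactamase ratio read after 2 h FRET substrate loading, with parallel CellTiter-Glo cytotoxicity.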

Assay [9] in a line: TOX21_PR_BLA_Followup_Agonist_viability: Viability Assessment in the Tox21 HEK293 Progesterone Receptor (PR) Agonism Beta-lactamase Follow-Up Assay (AID 2283935).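 Note: signal loss means lower viability so actives are cytotoxic.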 An outline of the steps:
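Viability is read as CellTiter-Glo luminescence, where loss of signal indicates cytotoxicity. The cells are PR-UAS-bla HEK293T given compounds for 16 hr at 37C and 5% CO2, in the same wells used for the bla readout.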

Assay [10] can be described thus: TOX21_PR_BLA_Followup_Antagonist_viability: Viability Assessment in the Tox21 HEK293 Progesterone Receptor (PR) Antagonism Beta-lactamase Follow-Up Assay (AID 2283936).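 Note: cells exposed to compound with R5020 agonist for 16 h; hits lower the luminescence signal meaning cytotoxicity.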 In short, it runs like this: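 PR-UAS-bla HEK293T cells in medium with 2% charcoal-stripped FBS were treated with compounds plus R5020 for 16 hr at 37C. After the beta-lactamase read, CellTiter-Glo was added to the same wells and luminescence read after 30 min at room temperature.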

In assay [11] the target is PGR (gene 5241) (UniProt P06401). The experiment in a line: TOX21_PR_LUC_Followup_Antagonist: Tox21 HEK293 Progesterone Receptor (PR) Antagonism Luciferase Follow-Up Assay (AID 2283938).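 Note: curve fitted upward as signal gain over DMSO baseline despite antagonist label.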 In short, it runs like this: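 HEK293-PR-A-luc cells, 3,000/well, preincubated 5 h at 37C before compound addition in DMSO; 16 h compound exposure at 37C. ONE-Glo luciferase luminescence read after 30 min at room temperature, fitted relative to DMSO baseline.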
Sequence of PGR (gene 5241) (P06401 whole entry, looked up): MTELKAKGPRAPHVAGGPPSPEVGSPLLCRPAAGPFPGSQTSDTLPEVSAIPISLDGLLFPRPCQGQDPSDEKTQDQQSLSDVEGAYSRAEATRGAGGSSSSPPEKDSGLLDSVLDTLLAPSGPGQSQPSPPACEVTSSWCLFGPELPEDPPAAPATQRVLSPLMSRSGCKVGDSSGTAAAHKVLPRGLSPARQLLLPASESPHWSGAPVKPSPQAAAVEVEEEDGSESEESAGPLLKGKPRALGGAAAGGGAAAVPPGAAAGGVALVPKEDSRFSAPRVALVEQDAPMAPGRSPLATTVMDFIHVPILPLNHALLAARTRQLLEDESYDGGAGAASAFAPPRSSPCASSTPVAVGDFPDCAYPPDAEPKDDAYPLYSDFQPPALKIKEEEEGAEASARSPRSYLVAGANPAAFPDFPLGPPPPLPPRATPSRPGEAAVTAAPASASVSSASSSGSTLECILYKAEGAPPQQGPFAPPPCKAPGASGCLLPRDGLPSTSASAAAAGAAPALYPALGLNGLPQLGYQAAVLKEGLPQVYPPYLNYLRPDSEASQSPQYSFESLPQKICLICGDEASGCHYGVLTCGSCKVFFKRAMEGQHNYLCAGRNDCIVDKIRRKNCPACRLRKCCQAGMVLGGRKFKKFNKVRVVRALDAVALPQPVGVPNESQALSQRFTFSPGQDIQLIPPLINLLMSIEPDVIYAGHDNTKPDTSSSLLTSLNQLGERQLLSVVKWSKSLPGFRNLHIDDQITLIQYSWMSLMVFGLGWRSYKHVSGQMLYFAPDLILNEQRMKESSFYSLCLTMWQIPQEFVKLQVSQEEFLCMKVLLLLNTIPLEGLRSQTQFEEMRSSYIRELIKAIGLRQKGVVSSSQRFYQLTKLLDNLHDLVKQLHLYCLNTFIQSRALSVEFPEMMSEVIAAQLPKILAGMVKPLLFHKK

The nature of assay [12]: TOX21_PR_LUC_Followup_Antagonist_viability: Viability Assessment in the Tox21 HEK293 Progesterone Receptor (PR) Antagonism Luciferase Follow-Up Assay (AID 2283940). In short, it runs like this:
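Loss of CellTiter-Glo ATP signal indicates cytotoxicity in HEK293-PR-A-luc cells grown in 10% charcoal-stripped FBS medium, seeded 3,000 per well and incubated 16 h with compound at 37C.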

A short description of assay [13]: TOX21_PR_LUC_Followup_Agonist_viability: Viability Assessment in the Tox21 HEK293 Progesterone Receptor (PR) Agonism Luciferase Follow-Up Assay (AID 2283941).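 Note: loss of signal means cytotoxicity so actives lower viability.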 An outline of the steps: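 Seeding: HEK293-PR-A-luc, 3,000 cells/well, 5 h at 37C. Treatment: compound in DMSO, 16 h, 37C. Read: CellTiter-Glo ATP luminescence, signal loss taken as lower viability.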

For orientation: AC50 means the midpoint of the concentration-response curve, whichever way the signal moves.

Inconclusive results are not listed. Activity calls are given as the source filed them. Rule for the calls: active = hit-call score of the fitted dose curve at least 0.9, where 1 is the maximum; inconclusive = response in the unintended direction; inactive = score below 0.9.

Sequence of Cellular tumor antigen p53 (Homo sapiens) (P04637 whole entry, looked up): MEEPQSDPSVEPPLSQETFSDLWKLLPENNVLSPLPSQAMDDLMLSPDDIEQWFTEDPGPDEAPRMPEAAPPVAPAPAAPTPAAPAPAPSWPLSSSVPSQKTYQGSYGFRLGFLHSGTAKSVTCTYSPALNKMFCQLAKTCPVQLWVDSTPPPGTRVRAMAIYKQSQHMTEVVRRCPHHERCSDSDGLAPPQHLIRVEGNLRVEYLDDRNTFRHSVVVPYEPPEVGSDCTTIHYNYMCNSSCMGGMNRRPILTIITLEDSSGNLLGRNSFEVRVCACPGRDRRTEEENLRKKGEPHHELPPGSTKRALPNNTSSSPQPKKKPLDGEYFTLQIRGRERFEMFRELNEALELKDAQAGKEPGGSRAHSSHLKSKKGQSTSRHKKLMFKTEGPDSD

As to `CNc1cc(OC)c(C(=O)N[C@H]2CCN(Cc3ccccc3)[C@H]2C)cc1Cl`, the call in [1], in assay [2], in [3], in assay [4], in [5] and in assay [6] was inactive.

As to `OC[C@@H](O)[C@@H](O)CO`, the outcome in assay [1], in [2], in assay [3], in [4], in assay [5] and in assay [6] was inactive. In assay [7], the result was inactive.

For `CCNC(=O)/C=C/c1cccc(Br)c1`, the call in assay [1], in [2], in assay [3], in assay [4], in assay [5] and in assay [6] was inactive.

As to `O=C1C=CC(=O)N1`, the molecule was called inactive in assay [1] and in [6]. The AC50 is 69.8 µM (active) in assay [2]; 70.8 µM (active) in [3]; 79.4 µM (active) in assay [4]; 82.4 µM (active) in assay [5]; 70.3 µM (active) in [7].

On to `Clc1ccc(COC(Cn2ccnc2)c2ccc(Cl)cc2Cl)c(Cl)c1` (centres undefined), for which the result in assay [1], in [2], in assay [3], in assay [4], in [5] and in assay [6] was inactive. In addition, in [7], the result was inactive.

For the molecule `O=S(=O)(O)c1ccc2c(N=Nc3ccc(S(=O)(=O)O)c4ccccc34)c(O)c(S(=O)(=O)O)cc2c1`, the molecule was classed as inactive in assay [1], in [2], in assay [3], in [4], in [5] and in assay [6]. Further, the outcome in [7] was inactive.

On to `C/C(=C(\CCOC(=O)c1ccccc1)SS/C(CCOC(=O)c1ccccc1)=C(/C)N(C=O)Cc1cnc(C)nc1N)N(C=O)Cc1cnc(C)nc1N`, for which the call in assay [1], in assay [2], in assay [3], in [4], in [5] and in assay [6] was inactive. Also, the outcome in assay [7] was inactive.

In the case of `CCc1ncnc2cc(OC)c(OC)cc12`, the result in assay [1], in [2], in [3], in [4], in assay [5] and in assay [6] was inactive. In [7], the outcome was inactive.

Consider `CCCCC(=O)OCC(=O)[C@]1(O)Cc2c(O)c3c(c(O)c2[C@@H](O[C@H]2C[C@H](NC(=O)C(F)(F)F)[C@H](O)[C@H](C)O2)C1)C(=O)c1c(OC)cccc1C3=O`, for which the molecule was classed as inactive in [1], in [2], in assay [4] and in assay [6]. Further, the AC50 was 8.58 µM (active) in [3], 7.73 µM (active) in assay [5] and 5.24 µM (active) in [7].

Take `COc1cc([C@@H]2c3cc4c(cc3C(O[C@@H]3O[C@@H]5COC(c6cccs6)O[C@H]5[C@H](O)[C@H]3O)C3COC(=O)[C@@H]32)OCO4)cc(OC)c1O` (some centres undefined): the molecule was classed as inactive in assay [1], in assay [2], in assay [4] and in assay [6]. Further, the figures for the AC50 in [3], in assay [5] and in [7] were 0.939 µM (active), 0.886 µM (active) and 0.841 µM (active), respectively.

As for `CCOC(=O)[C@H](CCc1ccccc1)N[C@@H](C)C(=O)N1[C@H](C(=O)O)C[C@H]2CCCC[C@@H]21`, the outcome in assay [1], in assay [2], in [3], in assay [4], in assay [5] and in assay [6] was inactive. The result in [7] was inactive.

`CC(=O)C=Cc1ccco1`: the outcome in assay [1], in assay [2], in [3], in assay [4], in [5] and in [6] was inactive. In assay [7], the outcome was inactive.

As for `COCC(=O)O[C@]1(CCN(C)CCCc2nc3ccccc3[nH]2)CCc2cc(F)ccc2[C@@H]1C(C)C`, the AC50 in [1] was 13.1 µM (active); in [2], 10.9 µM (active); in assay [3] it was 19.6 µM (active); in assay [4], 9.78 µM (active); in assay [5], 25.4 µM (active); in [6] it was 15.8 µM (active). Besides, the AC50 in assay [7] was 21.6 µM (active).

In the case of `COc1ccc(OC)c(NC(=O)CC(C)=O)c1`, the outcome in assay [1], in assay [2], in [3], in assay [4], in assay [5] and in [6] was inactive. In addition, the outcome in assay [7] was inactive.

As to `Cc1c(C)c2c(c(C)c1OC(=O)CCC(=O)OCCO)CCC(C)(CCCC(C)CCCC(C)CCCC(C)C)O2` (centres undefined), the molecule was called inactive in assay [1]. The AC50 was 19.2 µM (active) in assay [2]; 37.3 µM (active) in assay [3]; 34.6 µM (active) in assay [4]; 16.2 µM (active) in assay [5]; 13.3 µM (active) in assay [6]; 37.8 µM (active) in assay [7].

Consider `CCCCCCCCCCCCC(=O)O`, for which the molecule was called inactive in assay [1], in assay [2], in [3], in assay [4], in assay [5] and in [6].

As for `NC(=O)CCCCC(N)=O`, the call in assay [1], in [2], in assay [3], in [4], in [5] and in [6] was inactive.

As for `CC(=O)N1C[C@H](O)C[C@H]1C(=O)O`, the outcome in [1], in assay [2], in assay [3], in assay [4], in assay [5] and in [6] was inactive. Further, the outcome in assay [7] was inactive.

Regarding `O=C1c2c(O)ccc([N+](=O)[O-])c2C(=O)c2c([N+](=O)[O-])ccc(O)c21`, the AC50 in assay [1] was 7.2 µM (active); in assay [2], 9.74 µM (active); in assay [3], 28.7 µM (active); in [4], 11.7 µM (active); in assay [5], 30.2 µM (active); in assay [6], 9.58 µM (active). Also, the AC50 in assay [7] is 20.7 µM (active).

In the case of `CCC(=O)c1ccc(O)cc1`, the call in assay [1], in assay [2], in [3], in assay [4], in [5] and in assay [6] was inactive.

On to `CC(C(=O)O)c1cccc(C(=O)c2ccccc2)c1` (centres undefined), for which the outcome in assay [1], in assay [2], in [3], in [4], in assay [5] and in assay [6] was inactive. The outcome in [7] was inactive.

Regarding `CC(C)n1nc(-c2cc3cc(O)ccc3[nH]2)c2c(N)ncnc21`, the AC50 in assay [1] was 23 µM (active); in assay [4] it was 11.6 µM (active); in assay [5], 34.6 µM (active). Also, the molecule was classed as inactive in [2], in assay [3], in assay [6] and in assay [7].

Turning to `CC(=NO)C(C)=NO`, the outcome in assay [1], in assay [2], in assay [3], in [4], in [5] and in assay [6] was inactive. For the same molecule, the outcome in assay [7] was inactive.

`O=P(O)(O)CP(=O)(O)O`: the outcome in assay [1], in [2], in assay [3], in assay [4], in assay [6] and in assay [7] was inactive.

For `CCCCC(=O)OCC(=O)[C@H]1[C@H](C)C[C@H]2[C@@H]3C[C@H](F)C4=CC(=O)C=C[C@]4(C)[C@@]3(F)[C@@H](O)C[C@@]21C`, the molecule was called inactive in assay [1], in [2], in assay [3], in assay [4] and in assay [6].

As for `C[C@]12CCC(=O)C=C1C=C[C@@H]1[C@@H]2CC[C@@]2(C)[C@H]1CC[C@@]21CCC(=O)O1`, the molecule was called inactive in assay [1], in assay [2], in [3], in [4], in assay [5] and in [6]. In addition, the result (with PGR (gene 5241) [8]; in [9]; in assay [10]; with PGR (gene 5241) [11]; in [12]; in [13]) was inactive.

The values above are taken from PubChem BioAssay (EPA / NIEHS).
